PME-1 inh = blocks human protein phosphatase methylesterase 1; Q9Y570; recombinant PME-1, FP-Rh probe fluorescence polarization; inhibition, % at 5.9 µM; actives 0.53% (n = 320,000); AID 2130;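 active = inhibition above the campaign mean of all compounds plus 3 SD, cut at about 26% in these data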;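 also: competitive labeling of PME-1 active site by serine hydrolase directed probe; inhibitors block probe labeling so polarization falls and inhibition rises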
Target sequence (Q9Y570 whole entry, looked up): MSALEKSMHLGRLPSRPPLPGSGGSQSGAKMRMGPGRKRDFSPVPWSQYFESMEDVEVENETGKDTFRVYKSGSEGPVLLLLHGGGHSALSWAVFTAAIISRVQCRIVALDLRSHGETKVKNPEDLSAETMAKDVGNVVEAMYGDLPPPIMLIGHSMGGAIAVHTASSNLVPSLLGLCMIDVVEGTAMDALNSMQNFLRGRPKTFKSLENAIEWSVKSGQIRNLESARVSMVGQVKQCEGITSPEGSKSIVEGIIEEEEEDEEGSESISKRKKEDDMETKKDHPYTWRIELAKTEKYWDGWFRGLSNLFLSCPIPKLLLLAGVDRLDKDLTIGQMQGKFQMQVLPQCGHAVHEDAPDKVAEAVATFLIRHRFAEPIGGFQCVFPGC
LYPLA1 inh = blocks human lysophospholipase 1, a PME1 counter-screen; O75608; recombinant LYPLA1, FP-Rh probe fluorescence polarization; inhibition, % at 5.9 µM; actives 0.16% (n = 320,000); AID 2174;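 active = inhibition above the mean of all tested compounds plus 3 SD, set per campaign, cut at about 14% in these data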;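 also: inhibitors block serine hydrolase probe labeling of LYPLA1 so polarization falls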
Target sequence (O75608 whole entry, looked up): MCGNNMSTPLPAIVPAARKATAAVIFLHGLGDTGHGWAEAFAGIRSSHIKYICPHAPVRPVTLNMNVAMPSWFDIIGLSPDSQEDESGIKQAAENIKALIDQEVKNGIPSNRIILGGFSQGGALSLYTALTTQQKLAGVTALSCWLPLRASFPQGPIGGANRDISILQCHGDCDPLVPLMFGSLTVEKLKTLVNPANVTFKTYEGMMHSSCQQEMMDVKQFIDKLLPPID
LYPLA2 counter = LYPLA2 (human) inhibition in PME1 counter-screen. inhibition, % at 5.9 µM. O95372. recombinant LYPLA2, FP-Rh probe fluorescence polarization. actives 0.38% (n = 320,000);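 active = inhibition above the screen-wide mean plus 3 SD, limit set per campaign, cut at about 26% in these data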
Fam108B inh = Fam108B inhibition, counter-screen for RBBP9 inhibitors. recombinant Fam108B, FP-Rh probe fluorescence polarization. inhibition, % at 9.51 µM. actives 0.33% (n = 300,000). AID 1947;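 active = inhibition above the screen mean inhibition plus 3 SD, computed separately per campaign, cut at about 18% in these data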;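 also: inhibitors lower polarization as less probe binds the enzyme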
PREPL inh = inhibits the human prolyl oligopeptidase-like enzyme. recombinant PREPL, fluorescence polarization activity-based probe. actives 0.68% (n = 320,000). Q4J6C6. inhibition, % at 5.96 µM
PREPL inh cf = confirmation of human PREPL enzyme inhibitors | shares compounds with PREPL inh | recombinant PREPL, fluorescence polarization activity probe | inhibition, % at 5.96 µM | actives 67% (n = 2,000)
Numbers stand for hits; . = inactive; / = not tested or not shown. Shown are actives, neighbours in structure and some others; about 1.3% of the full set was active somewhere. Rule as the data show it, unless noted: active = inhibition above about 43%; inactive = the rest.

SMILES	PME-1 inh	LYPLA1 inh	LYPLA2 counter	Fam108B inh	PREPL inh	PREPL inh cf
COC(=O)c1ccccc1OCCOCCOc1cccc2ccc(C)nc12	.	.	.	.	48.7	.
O=C1NC(Cc2ccccc2)c2nc3cc(Cl)ccc3c(=O)n2-c2ccccc21 (configuration not stated)	/	/	/	/	.	/
C#CCOCCOCCOCCNc1nc(N2CCN(C(=O)[C@H](Cc3cc4ccccc4[nH]3)n3cc([C@@H](N)CC(C)C)nn3)CC2)nc(N2CCN(C(=O)[C@H](Cc3cc4ccccc4[nH]3)n3cc([C@@H](N)CC(C)C)nn3)CC2)n1	.	.	.	.	69	56
O=C(NC(=S)Nc1ccc(CN2CCCCC2)cc1)c1cc2ccccc2o1	.	.	.	.	.	/
O=C(O)CSc1c(-c2ccccc2)c2cc(Cl)ccc2[nH]c1=O	.	.	.	.	.	/
COc1ccccc1N1CCN(S(=O)(=O)CCNC(=O)C23CC4CC(CC(C4)C2)C3)CC1	.	.	.	.	.	/
O=C(COC(=O)c1ccccc1-n1cnnn1)c1ccc(F)c(F)c1	.	.	.	.	.	/
Oc1ccccc1CNc1cccc2cccnc12	.	.	.	.	45	.
Cn1c(=O)c2c(ncn2CC(=O)N2CCN(S(=O)(=O)c3ccc(F)cc3)CC2)n(C)c1=O	.	.	.	/	.	/
Cc1nc2nc(SCC(=O)NCCCN3CCCCCC3)nn2c(C)c1Cc1ccccc1	.	.	.	.	43	.
COc1cccc(-c2nnc(NC(=O)c3ccc(S(=O)(=O)N4CCOCC4)cc3)o2)c1	.	.	.	.	.	/
C#CCOCCOCCOCCNc1nc(N2CCN(C(=O)[C@H](Cc3ccc(O)cc3)n3cc([C@@H](N)C(C)CC)nn3)CC2)nc(N2CCN(C(=O)[C@H](Cc3cc4ccccc4[nH]3)n3cc([C@@H](N)C(C)CC)nn3)CC2)n1 (some centres not stated)	.	.	.	.	47	.
COCc1c(C(=O)OCc2nnc(-c3ccc([N+](=O)[O-])cc3)o2)oc2ccccc12	/	/	/	/	43.3	.
Nc1[nH]n(-c2ccccc2)c(=O)c1N=Nc1ccc2c(c1)OCO2	33.1	.	.	.	45.4	47.2
CC(=O)N1CCN(C(=O)c2ccc3oc(CCCc4ccccc4)nc3c2)CC1	.	.	.	.	.	/
Oc1ccccc1N1CCN(c2ccc3ccccc3n2)CC1	.	.	.	.	54.2	.
Cc1ccc(Nc2nnc(SC/C(O)=C(\C#N)c3nc4ccccc4[nH]3)s2)c(C)c1	64.2	.	.	.	48.8	.
CC1CCC2(CC1)NC(=O)N(CC(=O)Nc1cccc(C#N)c1)C2=O (configuration not stated)	.	.	.	/	.	/
CN(CC(=O)NCc1ccc2c(c1)OCO2)S(=O)(=O)c1ccc(F)cc1	.	.	.	.	.	/
c1ccc(CCNc2nc(-c3ccccn3)nc3ccccc23)cc1	.	.	.	.	73.5	76.8
CCSc1ncc(/C=N/Nc2ccc(Cl)cc2)n1C	.	.	.	.	43.1	.
CN(C)c1ccc(/C=C/C(=O)c2ccc3c(c2)OCO3)cc1	.	.	.	/	52.2	.
O=C(/C=C\c1ccccc1[N+](=O)[O-])Nc1ccccc1	.	.	.	.	.	/
CN(C(=O)COC(=O)CNC(=O)c1sc2ccccc2c1Cl)c1ccccc1	.	.	.	.	.	/
COc1ccc(N2CCN(c3ccc4nnc(CCC(=O)Nc5ccc(C)cc5)n4n3)CC2)cc1	.	.	.	.	58.9	60.4
SMILES	PME-1 inh	LYPLA1 inh	LYPLA2 counter	Fam108B inh	PREPL inh	PREPL inh cf
C#CCOCCOCCOCCNc1nc(N2CCN(C(=O)[C@H]([C@@H](C)CC)n3cc([C@@H](N)CO)nn3)CC2)nc(N2CCN(C(=O)[C@H](Cc3cc4ccccc4[nH]3)n3cc([C@@H](N)C(C)CC)nn3)CC2)n1 (some centres not stated)	.	.	.	.	48	49
COc1cc(/C=C(\C#N)C(=O)c2ccc(O)c(O)c2)cc(I)c1O	.	.	.	.	55.8	.
O=C(CCc1nc(-c2ccc(F)cc2)no1)Nc1cccc(C(=O)NC2CC2)c1	/	/	/	/	.	/
O=c1c2c3c(sc2nc(NCCO)n1Cc1ccco1)CCCCC3	.	.	.	.	.	/
COc1cc(C2CC(=O)Oc3c(C(CCN4CCCC(C)C4)c4ccc(N(C)C)cc4)c(OC)cc(OC)c32)cc(OC)c1OC (configuration not stated)	.	.	.	.	46.3	52.0
CC(=O)c1c(C)[nH]c(C(=O)OCc2nnc(-c3ccc([N+](=O)[O-])cc3)o2)c1C	/	/	/	/	.	/
CCCCCCC1CC(CCC(=O)Nc2ccc([N+](=O)[O-])cc2)C(=O)O1 (configuration not stated)	.	.	.	.	.	/
COc1ccc(C)cc1Nc1n[n+](-c2ccccc2)c(-c2ccc(N(C)C)cc2)s1	.	.	.	.	61.0	68.9
O=C(C1CCN(c2ncnc3c2nc2n3CCCCC2)CC1)N1CCN(c2ccccc2F)CC1	.	.	.	.	44	.
Nc1nn(-c2ccccc2)c(N)c1N=Nc1cccc(F)c1	.	.	.	.	64.5	60.4
COC(=O)C1=C(CS(=O)(=O)c2ccc(OC)c(OC)c2)NC(=O)NC1c1ccc(O)c(OC)c1 (configuration not stated)	.	.	.	.	.	/
c1ccc(-c2nc(N3CCCCCC3)c3ccccc3n2)nc1	.	.	.	.	68.2	65.2
Cn1c(NC(=O)C[n+]2cc(-c3ccc(Cl)c(Cl)c3)n3c2CCC3)cc(=O)n(C)c1=O	.	.	.	.	60.3	51.1
CCCCNC(=O)CSc1nc(Cc2ccccc2)nc2ccccc12	.	.	.	.	.	/
CCCN(CCC)C(=O)CSc1nc2n[nH]c(C)c2c(=N)n1-c1ccc(OCC)cc1	.	.	.	.	54.7	.
C#CCOCCOCCOCCNc1nc(N2CCN(C(=O)CCCCCCCCCCNC(=O)Cn3cc(CCCCCN)nn3)CC2)nc(N2CCN(C(=O)CCCCCCCCCCNC(=O)[C@H](CO)n3cc(CCCCCN)nn3)CC2)n1	.	.	.	.	67.6	60.0
CCc1ccc2c(CN3CCC(C(=O)OC)CC3)cc(=O)oc2c1	.	.	.	.	.	/
O=C(COc1cccc(Cl)c1)Nc1ccc(N2CCOCC2)cc1	.	.	.	.	46.0	46.7

Screening data (PubChem BioAssay)
